# This excerpt belongs to a sample that is enriched for hits.
# Pf Dd2 inh – inhibitors of Plasmodium falciparum Dd2 growth | 120,000 compounds, 4.3% hits | P. falciparum Dd2 growth, SYBR Green, 72 h | Potency, µM (highest dose often 28.9 µM), most hits filed as inhibitors; active = well fitted inhibition curve with a large enough effect; note: nearly all actives have a fitted effect of over 65% in size
#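 Infected erythrocytes (Dd2, 0.3% parasitemia, 2.5% hematocrit final) are added to compound in RPMI-1640/Albumax II medium, grown 72 h at 37C in low oxygen, then lysed with saponin/Triton-X containing SYBR Green and read by fluorescence.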
# A number is an active result; - = inactive; [ ] = dose if it differs, or a comment.
SMILES,Pf Dd2 inh
COC(=O)c1ccc(OCC2c3cc(OC)c(OC)cc3CCN2C(=O)c2ccccc2F)cc1 (stereo not drawn),10µM
O=C(Cc1c[nH]c2ncc(-c3cccnc3)cc12)NCc1cccc(F)c1,6.31µM
O=C(CCc1nc2ccccc2[nH]1)N1[C@H]2CC[C@@H]1c1cnc(-c3ccc(F)cc3)nc1C2,11.2µM
O=C1NCCCCCCN(C(=O)Cc2ccccc2)[C@H]2CCCC[C@@H]12,-
c1cncc(Nc2cc3c(cn2)CN(Cc2ccsc2)CCN3)c1,8.91µM
Cn1nc(-c2ccc3ccccc3c2)cc1[C@H]1CN2CC[C@H]1C[C@@H]2COC(=O)Nc1ccccc1,-
CCOc1ccccc1NC(=O)Cn1c(-c2ccccc2)nc(C)cc1=O,1.58µM
Cc1ccccc1[C@H]1C[C@@H](O)[C@@H](O)[C@@H]1NC(=O)c1cncnc1,-
COCC(=O)NC[C@@H]1C=C(C)[C@H](CC(=O)O)C[C@H]1C(C)C,-
COc1cc(CN2C[C@@H]3C(=O)N(CCc4ccccc4)C(=O)[C@@H]3C2)cc(OC)c1,-
COc1ccccc1CN1C(=O)C(=O)c2cccc(C)c21,-
Cc1nc(-c2ccc(F)cc2)cc([C@H]2CN3CC[C@H]2C[C@@H]3CNS(=O)(=O)Cc2ccccc2)n1,-
CC(C)NC(=O)CCC[C@@H]1[C@H]2CCCN3CCC[C@@H](CN1C(=O)c1cccnc1)[C@@H]23,-
O=C1NCCCCCN(C(=O)CC2CCCCC2)[C@@H]2C[C@@H](C(=O)N3CCc4ccccc4C3)C[C@H]12,7.1µM
COc1cc2c(cc1OCc1ccccc1)N(C(=O)c1ccc3[nH]ccc3c1)CC21CCN(C)CC1,-
COc1ccc(OC)c(NC(=O)CCn2ccn3nc4c(c3c2=O)CCCC4)c1,-
CCc1cccc(NC(=O)CN2CCCN(Cc3cccc(C)c3)S2(=O)=O)c1,-
COc1ccc(-c2nc3sc(CCNC(=O)Cc4ccc(Cl)cc4)c(C)n3n2)cc1,-
CC1=C[C@@H](CNS(=O)(=O)c2cccs2)[C@H](C(C)C)C[C@H]1CC(=O)NCc1ccc(C#N)cc1,-
COc1ccc(C(=O)NC[C@H]2C[C@@H]3CCN2C[C@@H]3c2cc(-c3ccc(F)cc3)nn2C)cc1,-
Cc1cccc(NC(=O)C2CC(=O)Nc3ncnn32)c1 (stereo not drawn),-
COc1cccc(C(=O)N2CCC3(CC2)N=C(c2ccc(Cl)cc2)NO3)c1,-
NCC(=O)N1CCC2(CC1)C(=O)NCN2C(=O)c1ccc(Cl)cc1,-
CCCSC1=NC2(CCN(C(=O)NC3CCCCC3)CC2)N=C1c1ccc(OC)cc1,11.2µM
CC(=O)c1c(C)nn(CC(=O)N2CCOC(C(=O)O)C2)c1C (stereo not drawn),-
SMILES,Pf Dd2 inh
Cc1nc2ccc(Cl)cn2c1C(=O)N1CCC2(CCCN(C)C2=O)C1 (stereo not drawn),-
O=C(c1ccccn1)N1CCCC(CN2CCCC2)CC1 (stereo not drawn),-
C[C@@H](NC(=O)[C@@]1(O)C[C@@H](O)[C@H](O)[C@@H](NC(=O)Nc2ccc(OC(F)(F)F)cc2)C1)C(N)=O,-
CCOC(=O)C1CCN(c2nc3ccccc3nc2Cl)CC1,-
O=C(NCc1cccnc1)c1ccc2c(c1)N(C(=O)c1ccc(F)cc1)CC2,-
COCCC(=O)N1CCCN(C(=O)C2CC2)c2ccccc21,-
CSCC(=O)N1C[C@@H]2C[C@H](C1)c1c(-c3ccc(SC)cc3)ccc(=O)n1C2,-
Fc1ccc2nc(CO[C@H]3CN(C4CCOCC4)C[C@H]3F)[nH]c2c1,-
COc1ccc(NC(=O)N2C[C@@H](F)C[C@H]2C(=O)N2CCc3ccccc3C2)c(C)c1,-
c1cc(-c2ccco2)cc(-c2nc(C3CCOC3)no2)c1 (stereo not drawn),12.6µM
COc1ccc(-c2ccc3nnc(CNC(=O)c4cc(F)ccc4F)n3n2)cc1,-
COc1ccc(-c2cc([C@H]3CN4CC[C@H]3C[C@@H]4CNS(=O)(=O)c3ccc(NC(C)=O)cc3)n(C)n2)cc1,-
Cc1nc([C@@H]2CN(C(=O)C3CC3)C[C@H]2C(N)=O)n[nH]1,-
CN1CCN(C(=O)Cc2c[nH]c3ncc(-c4ccc(F)c(Cl)c4)cc23)CC1,11.2µM
Cc1n[nH]c(C)c1CCC(=O)N1CCC(C2CCN(S(C)(=O)=O)CC2)C1 (stereo not drawn),-
Cc1cncc(C(=O)NC2CCN(c3ccc(=O)n(C)n3)CC2)c1,-
COC1CCC12CCN(C(=O)NC(C)(C)C)CC2 (stereo not drawn),-
COc1ccc(OC)c([S+](=O)([O-])c2nnn3c2nc(N2CCOCC2)c2ccccc23)c1,-
CN1C(=O)CCC2(CNC(=O)C3CCCC3)CCC=C12 (stereo not drawn),-
CCOc1ccccc1NC(=O)Cn1c(N2CCN(c3ccccc3)CC2)nc(C)cc1=O,5.62µM
O=C(NC[C@H]1O[C@@H](CO)[C@@H](O)[C@H]1N1CCN(c2cccc(C(F)(F)F)c2)CC1)c1ccccc1,-
CCc1ccccc1NC(=O)Cn1c(-c2ccccc2)nc(C)cc1=O,-
Cc1cccc(N2C(=O)CSC23C(=O)N(CC(=O)Nc2cccc(Cl)c2)c2ccccc23)c1 (stereo not drawn),14µM
CC(C)NC(=O)NC[C@H]1C[C@@H]2CCN1C[C@@H]2CN(C)Cc1ccccc1,-
COc1cccc(N2C(=O)NC(=NC3CCCC3)C23CCN(Cc2ccc(F)cc2)C3)c1 (stereo not drawn),12.6µM
SMILES,Pf Dd2 inh
CCN1CCC(N2CCCC(N3CCN(c4ccccc4OC)CC3)C2)CC1 (stereo not drawn),-
Cc1cc(Br)cc2c1N(Cc1ccccc1OC(C)C)C(=O)C2=O,11µM
Cc1ccc([C@@H]2CN(C(=O)c3cn(CCN)nn3)C[C@H]2NC(=O)C2CC2)cc1,-
Cc1cnc(CC2CCN(S(=O)(=O)c3ccc(C#N)cc3)C2)n1C1CC1 (stereo not drawn),10µM
N#Cc1ccc(S(=O)(=O)N2CCC(Cc3nc(-c4ccncc4)n[nH]3)C2)cc1 (stereo not drawn),-
CNC(=O)c1ccc2c(c1)n(Cc1ccc(OC)cc1)c(=O)c1ccnn12,-
CCC(CC)c1cc([C@H]2CN3CC[C@H]2C[C@@H]3COC(=O)Nc2ccccc2)nc(-c2ccncc2)n1,-
COC(=O)CNC(=O)c1cc(-c2ccc(Cl)cc2Cl)c2cnn(C)c2n1,-
CCNC(=O)[C@@H]1C[C@H](N)CN1C(=O)c1c(C)nc2sccn12,-
CN(C)C(=O)c1ccc(-c2cc(NC3CCCC3)nc3[nH]ccc23)o1,8.9µM
CCCC1=Nc2cc(C(=O)NCCCN(CC)CC)ccc2Sc2ccccc21,-
Fc1cccc(-n2cc(CN3CCCC4(CCOC4)C3)cn2)c1 (stereo not drawn),-
CC(=O)N1CCNc2cc(Nc3cccc(N(C)C)c3)ncc2C1,-
CCCC1=Nc2cc(C(=O)NCCc3ccc(OCC)cc3)ccc2Sc2ccccc21,-
COc1ccc(-c2cc(N3CCCC(NC(=O)c4cccs4)C3)n[nH]2)cc1 (stereo not drawn),-
COc1ccc(C(=O)N2[C@H]3CC[C@@H]2c2cnc(-c4ccc(F)cc4)nc2C3)cc1F,-
Cc1cc(OCC(=O)NCC2(N3CCOCC3)CCCCC2)ccc1Cl,-
CN1C(=O)c2ccc(NC(=O)C[C@H]3NC(=O)c4ccccc4NC3=O)cc2C1=O,-
C[C@H](O)c1onc(-c2ccc(F)cc2)c1C(=O)NC1CCCC1,-
COCC1CN(C(=O)c2ocnc2C)CC12CCNCC2 (stereo not drawn),-
CCOC(=O)c1cn(C2CN(S(=O)(=O)Cc3ccc(Cl)cc3)C2)nn1,-
CCN(CC)C(=O)C(NC(=O)c1ccccc1)C1CCN(S(=O)(=O)c2ccc(C)cc2)CC1 (stereo not drawn),-
COc1ccc(C(CNC(=O)COc2ccc(C)c(C)c2)N2CCCCC2)cc1 (stereo not drawn),11µM
COc1ccc(C2Cn3cnc(C(=O)N4CCC(C(=O)NCc5ccccc5F)CC4)c3CO2)cc1 (stereo not drawn),-
COc1cccc(N2C(=O)NC(=NC3CCCCC3)C23CCN(Cc2ccccc2)C3)c1 (stereo not drawn),-
COC(=O)CSc1nnc2n(-c3ccccc3)c(=O)c3c4c(sc3n12)COC(C(C)C)C4 (stereo not drawn),-
O=C(c1cc2ccc3cccnc3c2[nH]1)N1CCN(c2ccc(Cl)cc2)CC1,-
O=C(Cc1ccccc1)N1CCCN(c2cc(-c3ccc(Br)cc3)[nH]n2)CC1,-

# High-throughput results deposited in PubChem BioAssay by National Center for Advancing Translational Sciences (NCATS).
